This is part of a sample that, as a whole, favours compounds with a hit. Of some 79,000 tested, about 15% had one in any assay. Values without a mark were called inactive. The source made the active and inactive calls. No stated cut-off is given here; in the data, active means growth inhibition above about 70%; inactive means the rest. *1 amine or outer side, *2 acyl side, *3 side chain or, on linkers, in order; H or OH if unused. Where a SMILES comes first, the peptide text is derived from it. Bridges are numbered along the chain shown (N, C = ends). Roman numbers before positions name the chains, in order. [ ]: non-standard residue; d: D form. Actinocin(9to1) = Cc1c2oc3c(C)ccc(C(=O)[*:1])c3nc-2c(C(=O)[*:2])c(N)c1=O; NMeT = CN[CH](C(=O)O)[CH](C)O; Sar = CNCC(=O)O
Experiments:
[1] = NCI Yeast Anticancer Drug Screen. Data for the rad50 strain (AID 155);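 further: 0% = growth of vehicle-only cultures of the same strain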; conditions: S. cerevisiae rad50 strain growth inhibition; at 50.0 µM; stronger effect = higher value
In short: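 Cells are treated with compound, grown, and their growth is then scored against vehicle-only cultures of the same repair-deficient yeast strain.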

[2] = NCI Yeast Anticancer Drug Screen. Data for the mec2-1 strain (AID 157); conditions: S. cerevisiae mec2-1 strain, at 50.0 µM, stronger effect = higher value
In short: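 Growth inhibition is read against vehicle-treated controls after compound exposure of the mec2-1 yeast strain, which is defective in DNA damage repair or cell cycle control.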

[3] = NCI Yeast Anticancer Drug Screen. Data for the sgs1 mgt1 strain (AID 161);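 further: 0% = growth of cultures given vehicle only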; conditions: S. cerevisiae sgs1 mgt1 strain, at 50.0 µM, stronger effect = higher value
In short: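 Yeast cells carrying a defined DNA-repair defect were exposed to test compounds. Growth inhibition was measured relative to vehicle-treated controls.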

[4] = NCI Yeast Anticancer Drug Screen. Data for the cln2 rad14 strain (AID 165);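 further: 0% = growth equal to vehicle treated cultures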; conditions: S. cerevisiae cln2 rad14 strain, at 50.0 µM, stronger effect = higher value
In short: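 Growth inhibition, relative to vehicle-treated controls, is the read-out. The test organism is a yeast strain with defined genetic alterations, cln2 rad14.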

[5] = NCI Yeast Anticancer Drug Screen. Data for the bub3 strain (AID 167); conditions: S. cerevisiae bub3 mutant strain, at 50.0 µM, stronger effect = higher value
In short: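 Part of a panel of yeast mutants defective in DNA damage repair or cell cycle regulation. Each strain is grown with compound, and inhibition is calculated relative to solvent-treated cultures.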

[6] = NCI Yeast Anticancer Drug Screen. Data for the mlh1 rad18 strain (AID 175); conditions: S. cerevisiae mlh1 rad18 strain growth inhibition; at 50.0 µM; stronger effect = higher value
In short: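 Cells of a genetically altered yeast strain, deficient in DNA damage repair, were treated with compound. Their growth was then compared with that of vehicle-treated cultures to give inhibition.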

Compound | growth inhibition [1] | growth inhibition [2] | growth inhibition [3] | growth inhibition [4] | growth inhibition [5] | growth inhibition [6]
Cc1nc(Nc2ccccc2C)c2ccsc2n1 | 41.3% | 49.5% | 43.2% | 75% (active) | 51.2% | 48%
Cc1ccc(N=Nc2cc(C)c(N)cc2N)c(S(=O)(=O)O)c1 | -33.3% | -5.35% | -16.4% | -38.5% | 3.45% | -24.5%
NC(=O)SCCC(N)C(=O)O (stereo not given) | 8.4% | 27.5% | 3% | 12.7% | 17.9% | -4.9%
CCCNC(C)=O | 12.2% | -26.1% | -24.9% | -27.1% | -8.55% | -1.25%
COc1ccc(/C=C/C(=O)c2ccc(Br)cc2)cc1 | -33.4% | -67.5% | -34.2% | 2.75% | -14.4% | -44.3%
CCOC(=O)NN(C(=O)OCC)C(C(=O)c1ccccc1)N(NC(=O)OCC)C(=O)OCC | 27.6% | 9.9% | 16.9% | 46.4% | 20.9% | 22.4%
c1ccc(N=C(N2CCCC2)N(CCN2CCCC2)c2ccccc2)cc1 | -39.4% | -58.1% | -36.4% | 1.35% | -14.2% | -28.2%
Cc1noc(N)c1Sc1ccc(Br)cc1 | 98.7% (active) | 98.8% (active) | 99% (active) | 98.5% (active) | 98.8% (active) | 99.1% (active)
CCC(Cl)COP(=O)(CC(Cl)CC)OC(C)P(=O)(OCC(Cl)CC)OCC(Cl)CC (stereo not given) | 98% (active) | 98.3% (active) | 98.7% (active) | 97.5% (active) | 97.2% (active) | 98.4% (active)
Cc1ccc2occ(/C=N/NC(N)=S)c(=O)c2c1 | -11.4% | -2.7% | 12.3% | 0.6% | 1.2% | 0.8%
CS(=O)(=O)OC12CC3CC(CC(C3)C1)C2 | 7.3% | -9.1% | -11.8% | -26.5% | -0.75% | 5.55%
Cc1cccc(C2=C/C(=C(\SS/C(C(=O)c3ccc(OCC(=O)O)c(Cl)c3Cl)=C3\C=C(c4cccc(C)c4)SS3)C(=O)c3ccc(OCC(=O)O)c(Cl)c3Cl)SS2)c1 | -6.65% | -22.8% | -0.6% | 1.95% | -5.15% | -10.7%
C=CC1CC1(Cl)Cl (stereo not given) | -10.9% | 12.8% | -4.75% | -50.2% | 0.5% | 11.7%
N#CCCN(CCC#N)S(=O)(=O)c1ccccc1 | -3% | 5.65% | -4.9% | -4.2% | 14.1% | -15.6%
S=c1nc(NCc2ccccc2)[nH]c2[nH]ncc12 | -6.55% | -17.2% | -1.6% | -17.2% | -21% | -2.55%
Cc1[nH]nc(N)c1C(N)=O | 5.2% | 2.5% | 26.6% | 1.2% | 0.85% | 5.85%
COc1ccc2c(c1OC)C(O)N1CCc3cc4c(cc3C1=C2C(=O)c1ccccc1)OCO4 (stereo not given) | 6.75% | 14.2% | 0.5% | -5.3% | 28.1% | 22.8%
CC(=O)OC1COC(N2C(=O)C(=O)c3cc(Br)c([N+](=O)[O-])cc32)C(OC(C)=O)C1OC(C)=O (stereo not given) | 14.3% | 12.2% | -10.6% | -1.9% | -9.6% | 1.3%
CC1(C)CC([N+](C)(C)CCCCCC[N+](C)(C)C2CC(C)(C)N(O)C(C)(C)C2)CC(C)(C)N1O | 3.6% | 0.45% | 14.9% | -4.3% | -3% | 12.5%
O=C1OCCC1n1cc(F)c(=O)[nH]c1=O (stereo not given) | 3.15% | -5.3% | -3.45% | -39% | -20.2% | -2%

Compound | growth inhibition [1] | growth inhibition [2] | growth inhibition [3] | growth inhibition [4] | growth inhibition [5] | growth inhibition [6]
O=C(O)CS(=O)(=O)Cc1ccc(Cl)cc1Cl | 15.6% | 20.4% | 24% | 12.8% | 25.1% | 18.6%
Nc1ncncc1Oc1ccccc1 | 8.25% | -5.35% | -0.2% | -33.6% | 4.05% | -14.4%
Nc1nnc(-c2cccc(-c3nnc(N)o3)c2)o1 | -13.5% | -24.6% | -9.8% | -41.4% | -6.5% | -15.1%
CN(N)c1cc(=O)n(C)c(=O)n1C | -1.35% | -1.2% | -10.7% | -45.1% | -3.05% | 15.6%
CCCCCCCCCCCCCCCCCCC(CO)CO | -22.4% | -20.6% | -8.65% | -45% | -10.2% | 1.8%
CCSc1sc(=Nc2ccc(N=c3sc(C)c(SC)s3)cc2)sc1-c1ccc(C)cc1 | -33.6% | -0.75% | -11.2% | -39.1% | 2.25% | -5.2%
COc1ccc2nc3ccccc3c(NCCCN(C)C)c2c1 | 33.7% | 41.1% | 36.5% | 60.1% | 6.65% | 12.3%
Cc1nc(N)[nH]c(=O)c1CCCNC(=O)c1cccc([N+](=O)[O-])c1 | -1.55% | 2.65% | 11.4% | -4.7% | 30.5% | 18.6%
Cn1ccnc1Sc1ccccn1 | -8.7% | 30.1% | 1.7% | 21.9% | 7.3% | 6.15%
CCN(CC)CCOC(=O)c1ccc(NC(=O)OCCC(C)(C)CCOC(=O)Nc2ccc(C(=O)OCCN(CC)CC)cc2)cc1 | 6.85% | -18.4% | -9.25% | -23.6% | 8.25% | 16.2%
O=C(NCCO)C(=O)NCCO | 5.25% | -13.3% | 5.7% | -9.35% | -2.55% | 17.6%
OC1C2CCC(C2)C1CN1CCOCC1 (stereo not given) | -6% | -3.35% | -8.1% | 1.85% | 4.95% | 1.7%
Clc1ccc2c(c1)C(Nc1cc3c4ccccc4ccc3c3ccccc13)c1cc(Cl)cc(Cl)c1-2 (stereo not given) | 51.2% | -1.25% | 22.6% | 21.1% | 9.3% | 12.2%
Cc1c2oc3c(C)ccc(C(=O)NC4C(=O)NC(C(C)C)C(=O)N5CCCC5C(=O)N(C)CC(=O)N(C)C(C(C)O)C(=O)OC4C)c3nc-2c(C(=O)NC2C(=O)NC(C(C)C)C(=O)N3CCCC3C(=O)N(C)CC(=O)N(C)C(C(C)O)C(=O)OC2C)c(N)c1=O (stereo not given) (I: TVP[Sar][NMeT] / II: TVP[Sar][NMeT]; ester I:1-I:C, II:1-II:C; linker I:N-II:N via Actinocin(9to1); configuration not given here) | 19.4% | -21% | -3.3% | 31.3% | -5.3% | -52.5%
Cc1cc(CN(C)C)cc(C(C)C)c1O | 1.85% | -0.9% | -12% | 34.1% | 12.8% | -3.95%
CCc1cc(CCC(=O)Nc2ccccc2[N+](=O)[O-])[nH]c(=S)n1 | -10.6% | -20.8% | 11.3% | 12% | -14.3% | -11.2%
CN1CC2(C)OC3(CC2(C)N1C)N(C)N(C)CC3(C)O (stereo not given) | -12.2% | -1.9% | -12.8% | 40% | 11.8% | -8.95%
c1ccc(-c2oc3ccccc3c2-c2ccc(OCCN3CCCC3)cc2)cc1 | 99.5% (active) | 99.6% (active) | 99.7% (active) | 99.3% (active) | 99.3% (active) | 99.5% (active)
COc1cccc2c1C(=O)OC2c1cccc2ccccc12 (stereo not given) | 10.5% | -7.45% | 7.25% | 28.2% | 4.3% | 16%
CC(=O)SC1CC(=O)OC1=O (stereo not given) | -3.1% | -15.3% | 7.1% | 7.8% | 0.2% | 7.85%

From PubChem BioAssay (NCI)
